Our source for the Potency values is PubChem BioAssay AID2778 (National Center for Advancing Translational Sciences (NCATS), 2010).

Records with an inconclusive call do not appear. Entries that show only a call come without a potency. Calls of active or inactive are those of the source. Calls come from the whole dose curve; as a rule, active = well fitted inhibition curve with a large enough effect; inconclusive = small, poorly fitted or top-dose-only effect, or effect the other way; inactive = flat fitted curve, though single readings scatter.
Potency is the fitted concentration of half-maximal effect.

Chain of Menin (Homo sapiens) (O00255 whole entry, looked up): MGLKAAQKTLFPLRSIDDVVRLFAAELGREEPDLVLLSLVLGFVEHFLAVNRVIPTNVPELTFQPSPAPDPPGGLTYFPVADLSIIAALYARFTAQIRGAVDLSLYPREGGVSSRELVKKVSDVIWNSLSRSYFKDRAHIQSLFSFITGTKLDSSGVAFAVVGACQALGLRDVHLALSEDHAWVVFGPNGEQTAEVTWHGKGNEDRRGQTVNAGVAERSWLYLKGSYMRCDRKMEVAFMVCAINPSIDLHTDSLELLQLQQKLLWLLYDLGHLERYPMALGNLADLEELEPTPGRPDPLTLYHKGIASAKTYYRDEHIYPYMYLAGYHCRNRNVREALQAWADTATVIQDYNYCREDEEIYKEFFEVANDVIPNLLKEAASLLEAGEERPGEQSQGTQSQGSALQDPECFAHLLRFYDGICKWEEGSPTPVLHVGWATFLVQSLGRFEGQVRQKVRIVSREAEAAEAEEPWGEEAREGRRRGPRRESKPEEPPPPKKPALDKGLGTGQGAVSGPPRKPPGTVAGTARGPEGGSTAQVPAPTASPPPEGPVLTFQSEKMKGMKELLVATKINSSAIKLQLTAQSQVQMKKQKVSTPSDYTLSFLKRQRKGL

The target of this test is Menin (Homo sapiens) (UniProt O00255). The test is described as follows: Confirmation of Inhibitors Targeting the Menin-MLL Interaction in MLL Related Leukemias: Confirmation in an HTRF (commercial TR-FRET) Assay using His-tagged menin and biotin-labeled MLL peptide. As to conditions: His-menin / biotin-MLL peptide binding; series mostly up to 126 µM. The procedure, abridged:
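HTRF: His6-menin (200 nM) and biotin-MLL-w.t. peptide (80 nM) preincubated 15 min, then compounds 1 hr at ambient, before Eu-cryptate anti-His (3.5 nM) and streptavidin-XL665 (10 nM) for 1 h; 50 mM Tris-HCl pH 7.5, 50 mM NaCl, 1 mM DTT, BSA.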
In the case of `CN[C@H]1[C@H](O)[C@@H](O[C@@H]2[C@H](O)[C@@H](O[C@H]3OC(CN)=CC[C@H]3N)[C@@H](N)C[C@H]2N)OC[C@@]1(C)O`, the Potency entry was “inactive”.

With `CCCC(c1nnnn1Cc1cccs1)N1CCN(C2CCCC2)CC1` (centres undefined), the Potency result was “inactive”.

Turning to `CC(=O)NC1C(=O)N(CCN2CCOCC2)c2ccc(F)cc21` (centres undefined), the Potency result was “inactive”.

Consider `O=C(c1cc2c(=O)n3ccccc3nc2s1)N1CCOCC1`, for which the Potency result is “inactive”.

With `O=C(C1CCCN(Cc2cccc(Cl)c2)C1)N1CCCCC1` (centres undefined), the Potency result was “inactive”.

For the molecule `Cc1ccc(C#CC(C)(O)C(C)(C)C)cn1` (centres undefined), the Potency result was “inactive”.

Consider `O=C1CCNc2c(Cl)cc(Cl)cc21`, for which the Potency result was “inactive”.

Turning to `COC(CSc1nc(N)c2c3c(sc2n1)CN(C)CC3)OC`, the Potency entry was “inactive”.

As for `Cc1ccc(-c2cc(C(=O)Nc3cc(C)ccc3O)no2)cc1`, the Potency result was “inactive”.

As to `CCOC(=O)CCC(=O)NCc1ccc2c(c1)cc(C)n2C`, the Potency result was “inactive”.

Consider `Cc1cc2ccccc2nc1SCC(=O)Nc1nc(-c2ccccc2)cs1`, for which the Potency result was “inactive”.

Turning to `NC(=O)c1cc2ccccc2o/c1=N/NC(=O)c1cccc(F)c1`, the Potency entry is “inactive”.

Consider `O=C(NC(=S)N1CCCc2ccccc21)c1ccc([N+](=O)[O-])cc1`, for which the Potency entry is “inactive”.

Consider `O=C(CSc1nnnn1-c1ccc(O)cc1)N1N=C(c2ccc3ccccc3c2)CC1c1ccccc1` (centres undefined), for which the Potency entry is “inactive”.

For the molecule `O=C(CC(=O)c1ccccc1)Nc1cc(C(F)(F)F)ccc1Cl`, the Potency entry was “inactive”.

As to `O=C(O)c1ccccc1NS(=O)(=O)c1cccc(-n2sc3ccccc3c2=O)c1`, the Potency entry is “inactive”.

Take `COc1cc(OC)cc(C(=O)N/N=C/c2ccc(OC)c(COc3ccc4ccccc4c3)c2)c1`: the Potency entry was “inactive”.

In the case of `C[N+]1(CCNC(=O)/C=N/O)CCCCC1`, the Potency entry was “inactive”.

As to `COc1ccc(CNC(=O)C(c2ccc(O)cc2)N(Cc2ccco2)C(=O)c2snc(C(N)=O)c2N)cc1` (centres undefined), the Potency entry was “inactive”.

For `CCOC(=O)c1cnc2ccc(OC)cc2c1Nc1ccc(N2CCN(C)CC2)cc1`, the Potency result was “inactive”.

For the molecule `CNC[C@H](CC1CCCCC1)NC[C@H](Cc1ccccc1)NCCC12CC3CC(CC(C3)C1)C2`, the Potency was 251 µM (active).

On to `O=C(CCN1CCN(c2ccc([N+](=O)[O-])cc2)CC1)c1ccc(Cl)cc1`, for which the Potency result was “inactive”.

Regarding `O=c1cc(O)c2ccccc2n1Cc1ccccc1F`, the Potency entry was “inactive”.

For the molecule `CCN1C(=O)[C@@H]2C(C(=O)c3cnccn3)=NN[C@@H]2C1=O`, the Potency result is “inactive”.

For the molecule `CCOC(=O)N1CCN(Cc2nnc(-c3ccccc3C)o2)CC1`, the Potency result was “inactive”.

Take `O=C(CC(Sc1ccc(Br)cc1)C(=O)O)c1ccc(F)cc1` (centres undefined): the Potency result is “inactive”.

For the molecule `CCN(CCn1cccn1)Cc1ccccc1OCC(O)CN1CCc2ccccc2C1` (centres undefined), the Potency entry was “inactive”.

Regarding `OC(c1ccccn1)(c1ccccn1)c1ccccn1`, the Potency entry is “inactive”.

Regarding `Cc1cc2cc(C(c3nnnn3CC3CCCO3)N3CCCc4ccccc43)c(=O)[nH]c2cc1C` (centres undefined), the Potency entry was “inactive”.

Regarding `CCOc1ccc(CCNC(=O)C(C)N2C(=O)CC(C)(C)Sc3ccccc32)cc1` (centres undefined), the Potency result was “inactive”.

As to `O=C(NC1CCN(c2ncccn2)CC1)c1c(F)cccc1F`, the Potency result is “inactive”.

`O=C(N/N=C/c1cn(-c2cccs2)nc1-c1ccccc1)c1ccccc1O`: the Potency entry is “inactive”.

Regarding `COCC(=O)Nc1cccc2ccccc12`, the Potency result was “inactive”.

`CC(C)Sc1nc(N2CCOCC2)c2c3c(sc2n1)COC(C)(C)C3`: the Potency was 316 µM (active).
